Bioassay records deposited in PubChem by National Center for Advancing Translational Sciences (NCATS).
D1 potentiator – potentiators of human D1 dopamine receptor. P21728. HEK293 TREx D1 cells, calcium flux, dopamine EC20 potentiation. potentiation, % at 10 µM. 0.036% of 360,000 active; in the data active = potentiation above about 30%; also: 0% is about no effect
D1 agonist – activates the human D1 dopamine receptor; P21728; HEK293 T-REx D1 cells, calcium flux, agonist mode; activation, % at 2 µM; 1% of 360,000 active; AID 504660; in the data active = activation above about 30%; also: 0% is about no effect
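Tetracycline-induced HEK293 TREx D1 cells, force-coupled to calcium signalling, were dye-loaded with a no-wash calcium kit. Compound was pin-added after a 10 s baseline. Fluorescence was read kinetically at 1 cycle/s for 180 s, with calcium rises flagged as agonism.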
D1 antag – antagonists of human D1 dopamine receptor | 3.2% of 360,000 active | activity change, negative = inhibition, % at 10 µM | HEK293 TREx D1 cells, calcium flux, dopamine EC80; stronger effect = lower value; in the data active = activity change below about -30%; also: % is scaled to controls: 0 for no effect and ±100 for the full control effect
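Tetracycline-induced HEK293 T-REx cells with force-coupled D1 receptor were loaded with a no-wash calcium dye. Compound was added after a 10 s baseline and read kinetically for 180 s; EC80 dopamine was then added and calcium flux followed another 180 s.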
DRD3 antagonist – blocks the human D3 dopamine receptor. P35462. 2.5% of 360,000 active. D3R cells, DiscoveRx beta-arrestin luminescence, antagonist mode; stronger effect = lower value. AID 652054. max response, negative = inhibition, %; in the data active = max response below about -50%; inconclusive = no clear call, values can overlap the other calls; also: % is scaled to controls: 0 for no effect and ±100 for the full control effect
Target sequence (P35462 whole entry, looked up): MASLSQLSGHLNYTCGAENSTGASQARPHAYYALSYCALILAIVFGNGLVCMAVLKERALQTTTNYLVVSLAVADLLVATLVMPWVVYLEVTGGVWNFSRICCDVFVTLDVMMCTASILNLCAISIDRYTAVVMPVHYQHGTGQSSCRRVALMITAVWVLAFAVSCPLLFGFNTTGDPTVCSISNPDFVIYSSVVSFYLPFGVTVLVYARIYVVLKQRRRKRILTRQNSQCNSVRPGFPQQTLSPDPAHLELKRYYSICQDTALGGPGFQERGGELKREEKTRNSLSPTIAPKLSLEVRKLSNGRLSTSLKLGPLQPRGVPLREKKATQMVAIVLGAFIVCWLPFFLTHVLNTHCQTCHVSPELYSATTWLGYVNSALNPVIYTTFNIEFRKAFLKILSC
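Cells plated overnight at 1500 cells/well, then exposed to library compounds with dopamine controls for 90 minutes at 37 degrees C. DiscoveRx reagent added for 30–60 minutes at room temperature; luminescence read, quantitative HTS format.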
DRD3 agonist – agonists of human D3 dopamine receptor; P35462; D3R DiscoveRx beta-arrestin cells, luminescence, 90 min; max activation, %; 0.58% of 410,000 active; in the data active = max activation above about 30%; also: 0% is about no effect
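Cells at 1500/well, incubated overnight, then treated with pinned compounds (dopamine as control) for 90 min at 37 degrees C. DiscoveRx reagent added for 30 - 60 minutes at room temperature; luminescence read.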
The depositor's hits bear a star; ? = inconclusive; · = no result shown; ! = not active in a repeat. This is a sample that favours compounds with a hit; in the whole collection about 6% have one here.

SMILES	D1 potentiator	D1 agonist	D1 antag	DRD3 antagonist	DRD3 agonist
N/C(=N\N=C\c1ccc([N+](=O)[O-])cc1)c1nonc1N	-20.1	2.7	-43.0*	-3.2	0.8
CCCCC(CC)CO (configuration not stated)	·	·	·	0.0	3.9
CCCn1nc(-c2ccccc2)c2nc3ccccc3nc21	7.6	70.4*	5.5	-21.3	-3.9
O=C(NCc1ccccc1Cl)c1ccc(CSCc2cccc(F)c2)o1	-5.7	17.9	-11.2	·	-8.2
Cc1cccc(CN2CCN(C3CN(CCc4ccccc4)S(=O)(=O)C3)CC2)c1 (configuration not stated)	·	·	·	-10.2	-13.5
CC(O)(c1ccc(F)c(F)c1)c1nc(-c2ccc(S(C)(=O)=O)cc2)cs1 (configuration not stated)	·	·	·	3.5	5.7
Cc1ccc(NC(=O)[C@H](CSCc2ccccc2)N2Cc3ccccc3C2=O)cc1	-0.1	3.7	-34.1*	·	4.4
C=CCN1C(=O)/C(=C2/Sc3ccccc3N2CC)SC1=S	-1.4	4.5	16.2	-5.1	-0.9
O=C1CN(C(=O)COc2ccc(Cl)cc2Cl)C(c2ccccc2)c2cc(F)ccc2N1 (configuration not stated)	-0.7	16.4	5.2	·	-4.4
Cc1ccccc1Oc1ccccc1N	-4.5	-0.4	-31.5*	21.9	6.0
CC(=O)Nc1nc(N2C(=O)c3ccccc3C2=O)n(-c2ccccc2)n1	2.8	1.5	5.5	-63.3*	-1.2
CC(CN1CCCC1)OC(=O)c1ccc(Br)cc1 (configuration not stated)	-5.5	1.2	-1.3	-67.3*	-19.6
C=CC(C)(O)CC/C=C(\C)CCC=C(C)C (configuration not stated)	·	·	·	·	-17.4
COc1ccc(N(C)S(=O)(=O)c2cccc(C(=O)NCC(c3ccco3)N3CCCC3)c2)cc1 (configuration not stated)	-8.8	4.3	3.6	-57.2*	-26.9
CCS(=O)(=O)N1CCC2(CC1)OC(=O)C(C)=C2C(=O)NCc1ccc(OC)c(OC)c1	5.7	2.6	1.9	·	-1.0
COc1ccccc1-c1ccc(SCc2ccccc2F)nn1	-1.4	15.4	-40.0*	-13.6	1.9
CC(C)(C)c1cnnn1-c1ccc(/C=N/Nc2ccc([N+](=O)[O-])cc2)cc1	3.4	1.7	8.2	-56.6*	-16.0
CN(C)c1ccc(/C=C/c2noc(-c3ccccc3O)n2)cc1	-2.1	1.4	3.2	·	5.5
CCCNC(=S)Nc1ccc2nc(-c3ccccn3)c(-c3ccccn3)nc2c1	-10.7	1.6	-37.2*	1.1	6.9
O=C(Nc1cccc2ccccc12)c1ccc([N+](=O)[O-])o1	-8.2	-2.5	-6.7	-16.2	1.1
Cc1ccc([C@@H]2C[C@H]3[C@@H](CN2S(=O)(=O)c2ccc(Cl)cc2)C(=O)C[C@@H](c2ccc(C)cc2)N3S(=O)(=O)c2ccc(Cl)cc2)cc1	·	·	·	4.0	3.5
Fc1ccc(NC(=S)N2CCCN(c3ccc(C(F)(F)F)cn3)CC2)c(F)c1	-6.8	17.5	-53.7*	22.6	0.7
O=C1/C(=C\c2cc([N+](=O)[O-])ccc2O)SC(=S)N1Cc1ccc(Cl)cc1	-6.2	196.8*	-4.7	-13.7	2.5
CC(=O)c1ccc(NC(=O)C(C)OC(=O)C2CCN(c3ccc(C(F)(F)F)cn3)CC2)cc1 (configuration not stated)	-1.4	2.4	-30.1*	-21.3	-17.1
CCn1c(=O)cc(N2CCC3(CC2)OCCO3)[nH]c1=O	-6.1	3.5	-60.2*	-22.6	-6.3
SMILES	D1 potentiator	D1 agonist	D1 antag	DRD3 antagonist	DRD3 agonist
COc1ccc(OC)c(NC(=O)C2(C)CCN2C(=O)C2(c3ccc(Cl)cc3)CCC2)c1 (configuration not stated)	·	·	·	-13.4	-26.9
CC(=O)c1ccc(OCC(O)CN2CCN(Cc3ccc4c(c3)OCO4)CC2)cc1 (configuration not stated)	-2.7	0.2	3.5	-50.9*!	-11.5
COc1ccc(OC)c2c1sc(=NC(=O)C1CCCCC1)n2C	-0.4	2.2	-7.9	18.5	19.8
Cc1cc(Sc2ncnc(N)c2[N+](=O)[O-])ncn1	-5.0	0.5	-23.8	-70.9*	-26.8
COc1cc(N(C)C)ccc1[C@]1(O)C(=O)N(C)c2ccc(Br)cc21	·	·	·	13.8	-0.4
CCCNC(=O)c1ccc2c(=O)c(O)c(-c3ccc(OC)cc3)[nH]c2c1	-7.8	0.9	-35.2*	8.4	8.5
COc1ccc(CNC(=O)c2cccc(NC(=O)N3CCSc4ncccc43)c2)cc1	-1.9	0.6	-17.3	·	7.8
O=C(O)/C=C/c1ccc([N+](=O)[O-])o1	0.5	-0.5	-0.3	1.6	4.3
CC(C)c1ccc(OCC(=O)Nc2ccncc2)cc1	0.4	18.4	-33.7*	-9.2	-6.3
COc1ccc(OCC(=O)Nc2nnc3n2CCS3)cc1	-1.9	1.0	25.4	·	-5.3
Cc1nn(-c2ccccc2)c(NC(=O)c2cccs2)c(-c2ccccc2Cl)c1=O	-1.1	4.8	3.9	-59.2*	-6.7
COc1ccc(C(=O)NCC(=O)OCC(=O)NCc2ccc3c(c2)OCO3)cc1	·	·	·	-6.7	20.9
Cn1c(=O)oc2cc(S(=O)(=O)NC3CCCc4ccccc43)ccc21 (configuration not stated)	·	20.4	-35.9*	21.9	-2.8
O=C(N/N=C/c1sc(N2CCOCC2)nc1-c1ccccc1)c1ccccc1Cl	1.7	0.3	7.0	-11.7	-1.6
CCc1ccc(CNC(=O)c2ccc(CSc3nc4ccncc4n3Cc3ccc(OC)cc3)cc2)cc1	-1.9	15.7	-0.8	·	-13.6
c1ccc(Nc2c3c(nc4ccccc24)CCC3)cc1	-10.7	4.3	·	-2.1	1.5
CC(OC(=O)C1CCN(c2ccc(C(F)(F)F)cn2)CC1)C(=O)Nc1ccc(S(N)(=O)=O)cc1 (configuration not stated)	-8.4	1.0	-3.3	2.0	2.1
Cc1cccc(-c2cc(=O)c(C(=O)O)cn2-c2ccc(F)cc2F)c1	-7.0	3.1	-40.2*	-78.8*	0.0
Nn1c(SCC(=O)NC2CCCCC2)nnc1C1CC1	0.4	5.6	-7.1	-62.5*	-6.6
CC(CN1CCCCC1)OC(=O)C1c2ccccc2Oc2ccccc21 (configuration not stated)	-7.4	1.6	-0.4	-62.9*	-3.2
Cc1oc2ncn(C)c(=O)c2c1C(=O)Nc1ccc(F)cc1	4.3	2.5	5.5	·	5.9
Cc1n[nH]c(C)c1N1C(=O)c2cccc3c(N4CCCCCC4)ccc(c23)C1=O	4.3	280.5*	-0.1	40.6	5.8
CCc1ccc(NC(=O)C(C)OC(=O)CCN2C(=O)C3CC=CCC3C2=O)cc1 (configuration not stated)	·	·	·	9.2	3.0
